# Most compounds without a hit are left out; they make up all but 11% or so of the library.
# Bst PK mod: alters activity of Bacillus stearothermophilus pyruvate kinase. purified pyruvate kinase, luminescence ATP production; ribose 5-phosphate activator present at AC10. Potency, µM. 1.2% of 51,000 active; in the data active = potency below about 11 µM; inconclusive = mostly about 12 µM to 25 µM;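 the screen sought inhibitors and activators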;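 note: scaled between full activation by ribose 5 phosphate and full inhibition by luteolin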
# HADH2 inh: inhibitors of human HADH2 dehydrogenase. Q99714. recombinant HADH2, NADH fluorescence, beta-hydroxybutyryl-CoA. Potency, µM (titrated, usually from 57.1 µM), without a hit: at the top dose activity change, negative = inhibition, usual class: inhibitors. 3.4% of 73,000 active. AID 886; note: nearly all actives have a fitted effect of over 60% in size
# Target sequence (Q99714 whole entry, looked up, one chain of several): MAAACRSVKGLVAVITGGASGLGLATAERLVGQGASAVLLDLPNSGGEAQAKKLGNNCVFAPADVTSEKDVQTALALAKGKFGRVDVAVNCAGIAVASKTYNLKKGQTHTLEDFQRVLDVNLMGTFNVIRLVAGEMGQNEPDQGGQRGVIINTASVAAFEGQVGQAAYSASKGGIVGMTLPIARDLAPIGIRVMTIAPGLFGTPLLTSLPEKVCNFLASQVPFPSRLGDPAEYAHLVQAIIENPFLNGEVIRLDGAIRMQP
#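 E. coli-expressed His-tagged HADH2 tested at 20 nM in alkaline Tris buffer (pH 9.0); oxidation of 90 uM beta-hydroxybutyryl-CoA with 1 mM NAD+ tracked fluorimetrically for 4 min.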
# HSD17B inh: blocks hydroxysteroid 17-beta dehydrogenase activity. Q99714. recombinant HSD17B10, NADH fluorescence kinetic. Potency, µM (highest dose often 57.1 µM), for inactives: top-dose activity change, negative = inhibition, most hits filed as inhibitors. 7.6% of 75,000 active. AID 893;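 note: the protocol describes HADH2 (HSD17B10) and not the HSD17B4 of the title; nearly all actives have a fitted effect of over 70% in size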
#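 Activity followed as NADH fluorescence increase (ex 360, em 450 nm) every 30 seconds for 4 min, using final 90 uM beta-hydroxybutyryl CoA and 1 mM NAD+. Recombinant His-tagged enzyme, 20 nM, pH 9.0 Tris buffer, 15 min compound preincubation.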
# FLuc inh: inhibitors of firefly luciferase; 2.2% of 72,000 active; Potency, µM (doses to about 57.1 µM), inactives show at the top dose activity change, negative = inhibition, usual class: inhibitors; AID 411; purified firefly luciferase, luminescence, 8 min; P08659; note: nearly all actives have a fitted effect of over 40% in size
#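 Compounds were tested as concentration series (qHTS) against purified P. pyralis luciferase with luciferin and 10 uM ATP in 50 mM imidazole pH 7.2, 50 mM KCl, 7 mM MgCl2, 0.01% Tween 20, 0.05% BSA. Luminescence was read after 8 min at ambient temperature.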
# ERK AVP inh: blocks ERK signaling stimulated by vasopressin | HEK293-V1b, vasopressin-stimulated pERK AlphaScreen | Potency, µM (highest dose often 57.5 µM), for inactives: top-dose activity, negative = inhibition, actives largely listed as inhibitors | 0.99% of 72,000 active | AID 995; note: nearly all actives have a fitted effect of over 55% in size
#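 HEK293 cells stably expressing V1b receptor, seeded overnight in 1% FBS, were treated with compounds for 30 min at 37C, then stimulated 5 min with 25 nM vasopressin; phospho-ERK read by AlphaScreen SureFire after lysis.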
# 15-hLO inh: 15-hLO (ALOX15) enzyme inhibition; purified 15hLO-1, xylenol orange hydroperoxide absorbance; 1.4% of 74,000 active; P16050; Potency, µM (top dose mostly 57.1 µM), inactives show at the highest dose activity change, negative = inhibition, most hits filed as inhibitors; note: nearly all actives have a fitted effect of over 55% in size
#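 Inhibition is scored from a chromogenic endpoint. After 15 min enzyme-compound contact, arachidonic acid (50 uM final) reacts 6 min with 40 nM 15hLO-1 at room temperature, then Fe-XO reagent is added for 30 min and absorbance ratio recorded.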
# The depositor's hits bear a star; i = inactive; ? = inconclusive; nt = no result given; [ ] = remark or other dose. Unless noted, calls come from the whole dose curve; as a rule, active = well fitted curve in the direction sought with a large enough effect; inconclusive = small, poorly fitted or top-dose-only effect, or another doubt; inactive = no such curve, though single readings can be large; an effect the other way counts as inactive or inconclusive. Unless noted, % is set by controls: 0 for no effect and ±100 for the full control effect; potency is the fitted concentration of half-maximal effect.
SMILES,Bst PK mod,HADH2 inh,HSD17B inh,FLuc inh,ERK AVP inh,15-hLO inh
CC(C)(C)NCc1cc2ccccc2[nH]c1=O,>26,nt,nt,0%[25.5 µM],nt,nt
NS(=O)(=O)c1ccc(N=Nc2ncccc2O)cc1,nt,?,-11%[11.4 µM],-4%[11.4 µM],-12%[11.5 µM],-18%[11.4 µM]
O=C1c2cccc3c(Cl)ccc(c23)C(=O)N1O,5.1*,-8%,-2%,0%,-9%,-28%
COc1ccc2[nH]c(=O)c(CN(C)C(=O)C3CCCCC3)cc2c1,>57,10%,16µM*,3%,9%,3%
CCOC(=O)CCN1C(=O)[C@H]2[C@H]3[C@H](O)[C@H](O)C/C(=N/O[C@@H]4O[C@@H](COC(C)=O)[C@@H](OC(C)=O)[C@@H](OC(C)=O)[C@H]4OC(C)=O)[C@@H]3CC[C@@H]2C1=O,nt,21%[11.4 µM],7%[11.4 µM],1%[11.4 µM],23%[11.5 µM],-3%[11.4 µM]
O=S1(=O)C=C(Sc2nc3cc(Cl)ccc3o2)c2ccccc21,>57,?,?,-20%,10µM*,-11%
COc1cc(-c2nnc(-c3cccs3)o2)cc(OC)c1OC,>57,0%,?,-3%,-25%,8%
Cc1oc(-c2cc(Cl)ccc2Cl)cc1-c1nn2c(C)nnc2s1,>57,-7%,-10%,2%,13%,-1%
O=C(O)CCCC(=O)Nc1cccc(-c2nc3ccccc3[nH]2)c1,nt,-21%,?,20µM*,-1%,-2%
CC1(C)Cc2c(sc3nc(SCC(=O)O)[nH]c(=O)c23)CO1,>57,3%,?,0%,-1%,0%
CC1=CC(C)(C)Nc2cc(C)c(C)cc21,>57,-21%,?,2%,-19%,-12%
COc1ccc2c(=O)c(N3C(=O)c4ccccc4C3=O)coc2c1,>57,8%,17%,-13%,-13%,-8%
Nc1c(C(=O)Nc2ccc3c(c2)OCCO3)nnn1CCc1ccccc1,nt,41%,2%,16µM*,-25%,-9%
O=C(c1ccc(N2CCCCS2(=O)=O)cc1)N1CCN(c2ccc(N3CCOCC3)nn2)CC1,nt,?,32µM*,-8%,9%,4%
Cc1nnc(SCC(=O)N2c3ccccc3Sc3ccccc32)n1N,>57,11%,0%,2%,-17%,13%
O=c1c2c3c(sc2nc2n1CCCCC2)CCCC3,nt,10µM*,?,-11%,4%,?
CC(C)C[C@@H](CC(=O)N[C@@H](CCC(=O)O)CC(=O)O)NC(=O)[C@@H]1CNCC[C@H]1NC(=O)C[C@@H](NC(=O)C[C@H](CO)NC(=O)[C@@H]1CCCC[C@H]1N)C(C)C,nt,12%,nt,nt,nt,nt
COc1ccc(-c2cc(C(F)F)n3ncc(C(=O)N4CCN(C(=O)c5ccco5)CC4)c3n2)cc1,nt,?,32µM*,0%,-20%,-2%
CCOC(=O)C(C(C)=O)c1c(Br)c(O)c(O)c2c(C(=O)c3ccc(C)cc3)coc12 (stereo not given),>57,0.5µM*,13µM*,-6%,?,2µM*
COc1cccc(NC(=O)Cc2ccccc2)c1,nt,18%[11.4 µM],9%,-4%,-14%,5%[11.4 µM]
COc1ccc2cc3cc(C(=O)NCC4CCCO4)oc3nc2c1 (stereo not given),i,3.2µM*,16µM*,-4%,1%,0%
Cc1noc(C)c1C(=O)Nc1nc(C23CC4CC(CC(C4)C2)C3)cs1,>57,10%,-15%,-1%,20µM*,-28%
COc1ccccc1CNc1ccc(N2CCCCC2)cc1,>57,-7%,2%,-14%,16µM*,16µM*
CC1C(NC(=O)/C(=N/OC(C)(C)C(=O)O)c2csc(N)n2)C(=O)N1S(=O)(=O)O (stereo not given),nt,nt,-2%,nt,1%,-16%
O=C(C1COc2ccccc2O1)N1CCc2ccccc21 (stereo not given),nt,-19%,?,-14%,-1%,16µM*
COCCCn1c2nc3ccccc3nc2c2c(=O)n(Cc3ccccc3Cl)cnc21,>57,13%,?,2%,7%,-1%
CCCCn1c2nc3ccccc3nc2c2c(=O)n(C(C)CC)cnc21 (stereo not given),>57,-30%,3.2µM*,2%,-17%,-2%
CCOC(=O)c1c(NC(=O)C(F)(OC)C(F)(F)F)sc2c1CCN(C)C2 (stereo not given),>57,1%,?,-1%,11%,-13%

# Screening results deposited in PubChem BioAssay by National Center for Advancing Translational Sciences (NCATS).
